Data published in PubChem BioAssay AID1159580 (chemical genetic matrix, 2015).
Several values for one entry are separate records, joined by “and”; a condition that tells them apart may be missing. Equal entries are not always repeated. The campaign covered roughly 5,500 compounds. About 2,000 (36%) were called active. Another 18% or so got no clear call; they are omitted. Cut-off read from the data, not from the text of the source: active = normalized growth mostly below about 0.91 (no sharp cut-off); inconclusive = no clear call, values can overlap the other calls; inactive = mostly above about 0.92. Some of the results follow.

Assay: chemical genetic growth profiling, strain panel (AID 1159580);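 note: tested at 20 µM; growth read once vehicle control cultures reached saturation at 30 °C; 1 = growth at the plate median or of vehicle wells; lower values mean less growth of the strain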
Settings: S. cerevisiae deletion strains, growth OD

Measured: normalized growth

CC(=O)O[C@@H]1CC2C(C)(CC[C@H](O)C2(C)C)C2CC[C@]3(C)C(=CC(=O)O[C@H]3c3ccoc3)C21C (stereo not given in full)
inactive: locus YAL013W, strain DEP1, stronger effect = lower value 0.999 | locus YAL021C, strain ccr4, stronger effect = lower value 0.995 | locus YAL026C, strain drs2, stronger effect = lower value 1 | locus YAL030W, strain snc1, stronger effect = lower value 0.998 | locus YBL061C, strain skt5, stronger effect = lower value 1.02 | locus YBR009C, strain hhf1, stronger effect = lower value 1.02 | locus YBR021W, strain FUR4, stronger effect = lower value 0.868 | locus YBR023C, strain chs3, stronger effect = lower value 1 | locus YBR171W, strain sec66, stronger effect = lower value 1 | locus YBR229C, strain ROT2, stronger effect = lower value 1 | locus YBR231C, strain swc5, stronger effect = lower value 1 | locus YBR279W, strain paf1, stronger effect = lower value 1 | locus YCL011C, strain gbp2, stronger effect = lower value 0.995 | locus YCL016C, strain dcc1, stronger effect = lower value 1 | locus YCL029C, strain bik1, stronger effect = lower value 0.999 | locus YCL061C, strain MRC1, stronger effect = lower value 0.999 | locus YCL069W, strain vba3, stronger effect = lower value 1.02 | locus YCR088W, strain abp1, stronger effect = lower value 1 | locus YDL005C, strain med2, stronger effect = lower value 0.986 | locus YDL035C, strain GPR1, stronger effect = lower value 1.02 | locus YDL040C, strain nat1, stronger effect = lower value 1 | locus YDL074C, strain BRE1, stronger effect = lower value 1.02 | locus YDL101C, strain DUN1, stronger effect = lower value 1 | locus YDL134C, strain PPH21, stronger effect = lower value 0.984 | locus YDL185W, strain tfp1, stronger effect = lower value 1 | locus YDL192W, strain arf1, stronger effect = lower value 1 | locus YDR001C, strain nth1, stronger effect = lower value 1 | locus YDR069C, strain doa4, stronger effect = lower value 1.02 | locus YDR101C, strain arx1, stronger effect = lower value 0.994 | locus YDR137W, strain rgp1, stronger effect = lower value 0.988 | locus YDR150W, strain NUM1, stronger effect = lower value 1.01 | locus YDR159W, strain sac3, stronger effect = lower value 1.01 | locus YDR162C, strain NBP2, stronger effect = lower value 1 | locus YDR195W, strain ref2 0.992 | locus YDR297W, strain sur2, stronger effect = lower value 1 | locus YDR318W, strain mcm21, stronger effect = lower value 0.993 | locus YDR334W, strain swr1, stronger effect = lower value 1 | locus YDR335W, strain msn5, stronger effect = lower value 1.02 | locus YDR388W, stronger effect = lower value 0.996 | locus YDR392W, strain spt3, stronger effect = lower value 0.952 | locus YDR502C, strain sam2, stronger effect = lower value 0.975 | locus YEL003W, strain gim4, stronger effect = lower value 1.02 | locus YEL037C, strain rad23, stronger effect = lower value 1.01 | locus YEL061C, strain CIN8 (second series), stronger effect = lower value 1.01 | locus YEL061C, strain CIN8, stronger effect = lower value 1 | locus YER015W, strain faa2, stronger effect = lower value 1 | locus YER016W, strain bim1, stronger effect = lower value 0.99 | locus YER110C, stronger effect = lower value 0.987 | locus YER111C, strain swi4, stronger effect = lower value 0.998 | locus YER155C, strain BEM2 (second series), stronger effect = lower value 1 | locus YER155C, strain BEM2, stronger effect = lower value 0.993 | locus YER167W, strain BCK2, stronger effect = lower value 1.01 | locus YFR010W, strain ubp6, stronger effect = lower value 1.01 | locus YGL078C, strain dbp3, stronger effect = lower value 0.993 | locus YGL086W, strain mad1, stronger effect = lower value 0.996 | locus YGL167C, strain pmr1, stronger effect = lower value 0.999 | locus YGL173C, strain kem1, stronger effect = lower value 1.01 | locus YGL227W, strain vid30, stronger effect = lower value 0.994 | locus YGL240W, strain doc1, stronger effect = lower value 0.99 | locus YGL248W, strain PDE1, stronger effect = lower value 1 | locus YGL253W, strain hxk2, stronger effect = lower value 0.997 | locus YGR078C, strain PAC10, stronger effect = lower value 0.995 | locus YGR135W, strain pre9, stronger effect = lower value 0.959 | locus YGR229C, strain SMI1, stronger effect = lower value 0.971 | locus YGR252W, strain gcn5, stronger effect = lower value 0.946 | locus YHR013C, strain ard1, stronger effect = lower value 0.983 | locus YHR027C, strain rpn1, stronger effect = lower value 1.02 | locus YHR030C, strain SLT2, stronger effect = lower value 0.996 | locus YHR079C, strain IRE1 (second series), stronger effect = lower value 0.986 | locus YHR079C, strain IRE1, stronger effect = lower value 0.994 | locus YHR094C, strain hxt1, stronger effect = lower value 0.984 | locus YHR129C, strain ARP1, stronger effect = lower value 1.01 | locus YHR142W, strain chs7, stronger effect = lower value 1 | locus YHR200W, strain rpn10, stronger effect = lower value 0.995 | locus YIL066C, strain RNR3, stronger effect = lower value 1.02 | locus YIL073C, strain SPO22, stronger effect = lower value 1.02 | locus YIL125W, strain kgd1, stronger effect = lower value 0.992 | locus YIR030C, strain dcg1, stronger effect = lower value 0.993 | locus YJL092W, strain hpr5, stronger effect = lower value 1.01 | locus YJL095W, strain BCK1 (second series), stronger effect = lower value 1.01 | locus YJL095W, strain BCK1, stronger effect = lower value 1 and 0.986 | locus YJL115W, strain asf1, stronger effect = lower value 0.994 | locus YJL129C, strain trk1, stronger effect = lower value 0.99 | locus YJL134W, strain LCB3, stronger effect = lower value 1 | locus YJL154C, strain vps35, stronger effect = lower value 0.996 | locus YJL164C, strain tpk1, stronger effect = lower value 1 | locus YJL166W, strain qcr8, stronger effect = lower value 1 | locus YJL168C, strain set2, stronger effect = lower value 0.994 | locus YJL187C, strain SWE1 (second series), stronger effect = lower value 1 | locus YJR043C, strain POL32, stronger effect = lower value 1.05 | locus YJR066W, strain TOR1, stronger effect = lower value 0.886 | locus YKL009W, strain mrt4, stronger effect = lower value 0.985 | locus YKL068W, stronger effect = lower value 0.997 | locus YKL085W, strain MDH1 (second series), stronger effect = lower value 0.99 | locus YKL085W, strain MDH1, stronger effect = lower value 0.99 | locus YKL160W, strain elf1, stronger effect = lower value 0.991 | locus YKR001C, strain vps1, stronger effect = lower value 0.978 | locus YKR026C, strain gcn3, stronger effect = lower value 0.995 | locus YKR091W, strain srl3, stronger effect = lower value 0.998 | locus YLL001W, strain dnm1, stronger effect = lower value 0.993 | locus YLL026W, stronger effect = lower value 0.989 | locus YLL041C, strain sdh2, stronger effect = lower value 0.989 | locus YLR027C, strain aat2, stronger effect = lower value 1.01 | locus YLR039C, strain RIC1, stronger effect = lower value 1.05 | locus YLR058C, strain SHM2, stronger effect = lower value 1 | locus YLR102C, strain apc9, stronger effect = lower value 0.99 | locus YLR113W, strain HOG1, stronger effect = lower value 1.04 | locus YLR221C, strain rsa3, stronger effect = lower value 1 | locus YLR258W, strain gsy2, stronger effect = lower value 1.01 | locus YLR262C, strain YPT6 (second series), stronger effect = lower value 1.01 | locus YLR262C, strain YPT6, stronger effect = lower value 1.03 | locus YLR268W, strain sec22, stronger effect = lower value 0.988 | locus YLR320W, strain mms22, stronger effect = lower value 0.992 | locus YLR342W, strain FKS1, stronger effect = lower value 0.994 | locus YLR357W, strain rsc2, stronger effect = lower value 0.984 | locus YLR370C, strain arc18, stronger effect = lower value 0.998 | locus YLR371W, strain rom2, stronger effect = lower value 1 | locus YLR384C, strain iki3, stronger effect = lower value 0.978 | locus YLR418C, strain cdc73, stronger effect = lower value 0.948 | locus YML016C, strain PPZ1, stronger effect = lower value 1.01 | locus YML032C, strain rad52, stronger effect = lower value 0.984 | locus YML120C, strain ndi1, stronger effect = lower value 1 | locus YML124C, strain tub3, stronger effect = lower value 0.985 | locus YMR058W, strain fet3, stronger effect = lower value 1.01 | locus YMR078C, strain ctf18, stronger effect = lower value 0.996 | locus YMR125W, strain sto1, stronger effect = lower value 1.02 | locus YMR129W, stronger effect = lower value 0.989 | locus YMR205C, strain PFK2, stronger effect = lower value 0.995 | locus YMR223W, strain ubp8, stronger effect = lower value 0.99 | locus YMR231W, strain pep5, stronger effect = lower value 1 | locus YMR263W, strain SAP30, stronger effect = lower value 0.998 | locus YMR307W, strain GAS1, stronger effect = lower value 1.08 | locus YNL067W, strain RPL9B, stronger effect = lower value 0.989 | locus YNL071W, strain lat1, stronger effect = lower value 1.01 | locus YNL153C, strain GIM3, stronger effect = lower value 1.01 | locus YNL183C, strain NPR1, stronger effect = lower value 0.935 | locus YNL209W, strain ssb2, stronger effect = lower value 0.994 | locus YNL233W, strain BNI4, stronger effect = lower value 0.991 | locus YNL248C, strain rpa49, stronger effect = lower value 0.975 | locus YNL250W, strain rad50, stronger effect = lower value 0.989 | locus YNL271C, strain bni1, stronger effect = lower value 1 | locus YNL298W, strain CLA4, stronger effect = lower value 0.985 | locus YNL307C, strain MCK1, stronger effect = lower value 0.98 | locus YNL322C, strain KRE1 (second series), stronger effect = lower value 0.971 | locus YNL322C, strain KRE1, stronger effect = lower value 1.01 | locus YNR049C, strain mso1, stronger effect = lower value 0.993 | locus YNR052C, strain pop2, stronger effect = lower value 0.991 | locus YOL012C, strain htz1 0.837 | locus YOL147C, strain pex11, stronger effect = lower value 0.983 | locus YOR001W, strain rrp6, stronger effect = lower value 1.01 | locus YOR061W, strain CKA2, stronger effect = lower value 1 | locus YOR069W, strain VPS5, stronger effect = lower value 1 | locus YOR070C, strain gyp1, stronger effect = lower value 0.993 | locus YOR080W, strain dia2, stronger effect = lower value 0.99 | locus YOR083W, strain WHI5, stronger effect = lower value 0.988 | locus YOR106W, strain vam3, stronger effect = lower value 1 | locus YOR136W, strain idh2, stronger effect = lower value 0.989 | locus YOR144C, strain elg1, stronger effect = lower value 0.991 | locus YOR184W, strain ser1, stronger effect = lower value 0.992 | locus YOR231W, strain MKK1, stronger effect = lower value 0.958 | locus YOR265W, strain rbl2, stronger effect = lower value 1.02 | locus YOR270C, strain vph1, stronger effect = lower value 0.965 | locus YOR290C, strain snf2, stronger effect = lower value 0.993 | locus YOR316C, strain cot1, stronger effect = lower value 0.989 | locus YPL051W, strain arl3, stronger effect = lower value 0.974 | locus YPL078C, strain atp4, stronger effect = lower value 0.988 | locus YPL106C, strain sse1, stronger effect = lower value 0.996 | locus YPL240C, strain hsp82, stronger effect = lower value 1 | locus YPL241C, strain CIN2, stronger effect = lower value 1 | locus YPL256C, strain CLN2, stronger effect = lower value 0.991 | locus YPR119W, strain clb2, stronger effect = lower value 0.994 | locus YPR141C, strain kar3, stronger effect = lower value 0.987 | locus YPR163C, strain tif3, stronger effect = lower value 0.98 | locus YPR167C, strain met16, stronger effect = lower value 0.979 | strain wtn01, stronger effect = lower value 0.995
